NPC1 promoter act: activators of NPC1 promoter. Huh7 NPC1 promoter luciferase reporter, 24 h. Potency, µM (series often up to 9.22 µM), for inactives: at the highest dose activation, hits mostly activators. hit rate 2.4% among 320,000. AID 485313; also: % of control where 0% means no effect; nearly all actives have a fitted effect of over 60% in size
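Luminescence read-out of NPC1 promoter-driven luciferase in stably transfected Huh7 cells; compounds delivered in DMSO and left 24 h at 37C, 5% CO2, qHTS titration format.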
ELG1 genotoxic: inducers of genotoxicity in HEK293T ELG1-luciferase cells; HEK293T ELG1-luciferase reporter, luminescence, 16 h; Potency, µM (highest dose often 46 µM), for the others: at the top dose activity change, positive = activation, most hits filed as activators; hit rate 1.3% among 330,000; AID 504466; also: % of control where 0% means no effect; nearly all actives have a fitted effect of over 60% in size
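Genotoxic stress is detected as increased luminescence from luciferase-tagged ELG1 in HEK293T cells, measured with ONE-Glo after a 16 hr treatment at 37 °C.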
Rab9 prom act: Rab9 promoter activation; Huh7 Rab9 promoter-luciferase reporter, luminescence, 24 h; hit rate 2.8% among 320,000; AID 485297; Potency, µM (doses to about 9.22 µM), without a hit: top-dose activation, negative = inhibition, hits mostly activators; also: % of control where 0% means no effect; nearly all actives have a fitted effect of over 60% in size
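Huh7 reporter line, Rab9 promoter upstream of luciferase. Compound exposure 24 h at 37 °C in reduced-serum medium with 10% FBS. Read-out: luminescence.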
SMN2 splice enh: SMN2 splice variant enhancement. Potency, µM (series often up to 46.1 µM), inactives show at the highest dose activity change, positive = activation, hits mostly activators. HEK293 SMN2-luciferase splicing reporter, luminescence, 30-36 h. AID 1458. hit rate 2.8% among 210,000; also: % of control where 0% means no effect; nearly all actives have a fitted effect of over 55% in size
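HEK293 cells carry an SMN2 minigene-luciferase reporter in which exon 7 inclusion puts luciferase in frame. Cells were seeded at 2000 cells/well, attached for 10-12 hours, then exposed to compounds for 30-36 hours at 37C before ONE-Glo luminescence.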
KinaseGlo FLuc: Kinase-Glo luciferase inhibition (counter-screen); Q27757; Kinase-Glo luciferase, ATP luminescence, 8 min; Potency, µM (top dose mostly 38.3 µM), for the others: at the top dose activity change, negative = inhibition, usual class: inhibitors; hit rate 0.28% among 200,000; AID 1379; also: % is scaled to controls: 0 for no effect and ±100 for the full control effect; nearly all actives have a fitted effect of over 60% in size
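Compound is pinned into ATP-containing buffer (10 uM ATP, imidazole pH 7.2, 7 mM MgCl2). Kinase-Glo luciferase reagent is then added. Light output is recorded following an 8-min room-temperature incubation.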
FLuc counter: firefly luciferase modulation, counter-screen for miR-21 project. P08659. purified FLuc, Km substrates, luminescence inhibition. Potency, µM (top dose mostly 57.5 µM), for inactives: top-dose activity change, negative = inhibition, hits mostly inhibitors. hit rate 6.9% among 360,000;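 also: plate controls were vehicle for no effect and reference inhibitor for full effect; nearly all actives have a fitted effect of over 55% in size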
Target sequence (P08659 whole entry, looked up): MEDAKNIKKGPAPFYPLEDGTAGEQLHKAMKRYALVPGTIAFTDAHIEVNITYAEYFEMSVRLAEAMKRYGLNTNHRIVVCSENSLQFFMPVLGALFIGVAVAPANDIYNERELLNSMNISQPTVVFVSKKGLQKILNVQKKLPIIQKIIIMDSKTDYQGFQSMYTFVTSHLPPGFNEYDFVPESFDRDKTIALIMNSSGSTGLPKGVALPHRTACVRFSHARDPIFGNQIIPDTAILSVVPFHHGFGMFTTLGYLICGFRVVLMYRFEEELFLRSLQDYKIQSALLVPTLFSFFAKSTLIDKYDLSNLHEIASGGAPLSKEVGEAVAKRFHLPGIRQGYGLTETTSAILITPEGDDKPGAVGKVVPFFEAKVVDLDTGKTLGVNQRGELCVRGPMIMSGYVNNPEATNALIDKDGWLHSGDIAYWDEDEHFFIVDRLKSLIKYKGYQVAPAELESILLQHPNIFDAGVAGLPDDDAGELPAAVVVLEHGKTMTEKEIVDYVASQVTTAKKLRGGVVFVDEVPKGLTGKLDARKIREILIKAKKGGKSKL
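Purified P. pyralis luciferase (10nM final) with 10uM D-luciferin and 10uM ATP (Km levels) in 50mM Tris acetate pH 7.5, 10mM Mg acetate, 0.01% Tween-20, 0.05% BSA; qHTS 6-point titration, ~60 µM downward; luminescence read.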
An asterisk follows results filed as active; [ ] = remark or other dose. This is a sample that favours compounds with a hit; in the whole collection about 7.4% have one here. Calls follow the shape of the dose curve; as a rule, active = well fitted curve in the direction sought with a large enough effect; inconclusive = small, poorly fitted or top-dose-only effect, or another doubt; inactive = no such curve, though single readings can be large; an effect the other way counts as inactive or inconclusive. Potency is read from the fitted curve at half-maximal effect.

What do the screens show for `COc1cccc2cc(-c3nnc(-c4ccccc4)o3)c(=O)oc12`?
NPC1 promoter act: 0.501µM*; ELG1 genotoxic: inconclusive; Rab9 prom act: 0.501µM*; SMN2 splice enh: 11.2µM*; KinaseGlo FLuc: inconclusive; FLuc counter: 0.213µM*

What do the screens show for `COc1cccc(NC(=O)CN(C)C(=O)CSc2ccc3c(c2)OCCO3)c1`?
NPC1 promoter act: -1.4%; ELG1 genotoxic: -0.5%; Rab9 prom act: 1.0%; FLuc counter: -18.0%

Results for Cc1cc(OCc2nc(-c3ccncc3)no2)cc(C)c1Cl ?
NPC1 promoter act: -4.3%; ELG1 genotoxic: 2.2%; Rab9 prom act: 0.9%; SMN2 splice enh: -6.5%; KinaseGlo FLuc: 1.5%; FLuc counter: -1.0%

What do the screens show for `COc1cccc2cc(C(=O)N3CCCCC3C)c(=O)oc12` (configuration not stated)?
NPC1 promoter act: -5.3%; ELG1 genotoxic: 2.9%; Rab9 prom act: -1.7%; SMN2 splice enh: -2.0%; KinaseGlo FLuc: -1.0%; FLuc counter: -0.4%

What do the screens show for `CCOC(=O)CNC(=O)CSc1nc(-c2ccc(OC)cc2)ns1`?
NPC1 promoter act: 5.1%; ELG1 genotoxic: -0.1%; Rab9 prom act: 17.0%; SMN2 splice enh: 6.1%; KinaseGlo FLuc: 0.5%; FLuc counter: 12µM*

How did COCCCNC(=S)Nc1c(C)cc(C)cc1C do in these assays?
NPC1 promoter act: -1.7%; ELG1 genotoxic: -1.6%; Rab9 prom act: 1.1%; FLuc counter: 1.9%

Results for CC(Sc1nnc(Nc2ccccc2)s1)C(=O)Nc1nc(-c2ccccc2)cs1 (configuration not stated) ?
NPC1 promoter act: -1.7%; ELG1 genotoxic: -8.2%; Rab9 prom act: 1.1%; SMN2 splice enh: 3.98µM*; KinaseGlo FLuc: 3.2%; FLuc counter: -4.6%

What do the screens show for `CCOc1ccc(CCNC(=O)c2ccc(CS(=O)Cc3ccc(Cl)cc3)o2)cc1` (configuration not stated)?
NPC1 promoter act: 3.7%; ELG1 genotoxic: -5.8%; Rab9 prom act: 0.6%; FLuc counter: inconclusive

Results for O=C(Nc1ccccc1F)c1ccc(C(=O)c2ccccc2)cc1 ?
NPC1 promoter act: 2.82µM*; ELG1 genotoxic: inconclusive; Rab9 prom act: 3.55µM*; FLuc counter: 10.7µM*

What do the screens show for `CN(C(=O)c1ccncc1)c1nnc(-c2ccccn2)s1`?
NPC1 promoter act: 23.1%; ELG1 genotoxic: inconclusive; Rab9 prom act: inconclusive; SMN2 splice enh: inconclusive; KinaseGlo FLuc: 0.2%; FLuc counter: 16.9µM*

What do the screens show for `CCOc1ccc2oc(C(=O)N(C)CC(=O)Nc3ccc(OCC)c(OCC)c3)c(C)c2c1`?
NPC1 promoter act: -6.8%; ELG1 genotoxic: -0.9%; Rab9 prom act: 2.4%; FLuc counter: 6.1%

How did COc1ccc(/C=C2\N=C(SC)N(c3ccccc3OC)C2=O)cc1 do in these assays?
NPC1 promoter act: -6.2%; ELG1 genotoxic: -14.3%; Rab9 prom act: inconclusive; SMN2 splice enh: 1.26µM*; KinaseGlo FLuc: -0.7%; FLuc counter: inconclusive

How did CCOc1ccc2oc(C(=O)Nc3ccc(N4CCOCC4)cc3)c(C)c2c1 do in these assays?
SMN2 splice enh: -29.8%; KinaseGlo FLuc: -3.8%; FLuc counter: 13.5µM*

How did COC(=O)c1ccc(C(NC(=O)OCc2ccccc2)/C(=C/[C@@H](C)C(=O)NCc2nc3ccccc3s2)c2cccnc2)cc1 (some centres not stated) do in these assays?
SMN2 splice enh: 3.9%; KinaseGlo FLuc: -2.2%

How did CC(C)OC(=O)c1ccc(NC(=O)c2ccccc2)cc1 do in these assays?
NPC1 promoter act: 3.98µM*; ELG1 genotoxic: 16.8%; Rab9 prom act: inconclusive; SMN2 splice enh: 12.6µM*; KinaseGlo FLuc: -4.7%; FLuc counter: 15.1µM*

How did C=CCn1c(O)c(N=NC(=O)C(O)c2ccccc2)c2ccccc21 (configuration not stated) do in these assays?
NPC1 promoter act: -0.6%; ELG1 genotoxic: -0.3%; Rab9 prom act: -4.5%; FLuc counter: 2.5%

What do the screens show for `CCCn1c(=O)c(C(=O)N/N=C/c2ccc(F)cc2)c(O)c2ccccc21`?
NPC1 promoter act: 1.2%; ELG1 genotoxic: -2.8%; Rab9 prom act: -5.8%; FLuc counter: 0.9%

How did O=C(Nc1ccc(Cl)cc1)C1CCN(c2nc3ccccc3nc2C(F)(F)F)CC1 do in these assays?
FLuc counter: 2.3%

Results for COc1ccc(-c2cccc(NS(=O)(=O)c3cc(C)ccc3OC)c2)nn1 ?
FLuc counter: -9.8%

How did CC(=O)c1ccc(OCc2cc(C(=O)N3CC[C@@H]4CCCC[C@H]4C3)no2)cc1 do in these assays?
NPC1 promoter act: 2.51µM*; ELG1 genotoxic: inconclusive; Rab9 prom act: 2µM*; FLuc counter: 9.53µM*

What do the screens show for `COc1cccc(-c2noc(C3CCCN(C(=O)c4ccccc4OC)C3)n2)c1` (configuration not stated)?
NPC1 promoter act: inconclusive; ELG1 genotoxic: 10.0%; Rab9 prom act: 29.8%; FLuc counter: 21.3µM*

Results for Cc1c(C(=O)NCCc2ccc3c(c2)OCCO3)oc2ccccc12 ?
NPC1 promoter act: -1.9%; ELG1 genotoxic: -1.1%; Rab9 prom act: 9.4%; SMN2 splice enh: -13.5%; KinaseGlo FLuc: 1.8%; FLuc counter: 19µM*

What do the screens show for `Cc1cc(C(=O)CN2C(=O)c3ccccc3S2(=O)=O)c(C)n1CC1CCCO1` (configuration not stated)?
NPC1 promoter act: -47.9%; ELG1 genotoxic: -17.6%; Rab9 prom act: -42.1%; SMN2 splice enh: -68.0%; KinaseGlo FLuc: 0.1%; FLuc counter: 7.57µM*

How did CC(=O)Oc1ccc(/C=N/NC(=S)Nc2ccccc2)cc1 do in these assays?
NPC1 promoter act: 3.16µM*; ELG1 genotoxic: 9.2µM*; Rab9 prom act: 3.98µM*; SMN2 splice enh: 11.2µM*; KinaseGlo FLuc: 0.0%; FLuc counter: inconclusive

Results for CCN(CC)c1ccc(NC(=O)c2ccc3c(c2)c(C)c(C)n3C)cc1 ?
NPC1 promoter act: -4.1%; ELG1 genotoxic: 1.2%; Rab9 prom act: 0.6%; SMN2 splice enh: -28.1%; KinaseGlo FLuc: -4.1%; FLuc counter: 9.53µM*

Results for CC(=O)N1CCC(N(Cc2ccc(C)o2)C(=O)Nc2ccc(C)cc2)CC1 ?
FLuc counter: 2.6%

Results for O=C(O)CN1C(=O)/C(=C\c2cc(Br)ccc2OCc2ccc(Cl)cc2)SC1=S ?
NPC1 promoter act: -0.9%; ELG1 genotoxic: 0.8%; Rab9 prom act: 0.7%; FLuc counter: -7.3%

What do the screens show for `Cc1ccc2c(c1)N(CC(=O)NC1CCC(C)CC1)C(=O)c1cccnc1O2` (configuration not stated)?
NPC1 promoter act: -1.2%; ELG1 genotoxic: 2.3%; Rab9 prom act: 2.5%; FLuc counter: -0.8%

Results for COc1ccc(/C(N)=N/OC(=O)c2ccc([N+](=O)[O-])c(C)c2)cc1OC ?
NPC1 promoter act: -2.9%; ELG1 genotoxic: -4.5%; Rab9 prom act: -2.2%; SMN2 splice enh: -9.6%; KinaseGlo FLuc: -4.5%; FLuc counter: inconclusive

Source: PubChem
